# From article PMC7862700, “An all-to-all approach to the identification of sequence-specific readers for epigenetic DNA modifications on cytosine”
# What was measured:
# Assay in all cases: DAPPL (digital affinity profiling via proximity ligation, sequencing); 10 mM Tris-HCl pH 7.5, 50 mM NaCl, 1 mM DTT, 4% glycerol, room temperature, 30 min; GST-TFs on glutathione beads, 16-mer random dsDNA library, 0.1% formaldehyde crosslink after washing; high values mean tight binding
# FLI1 = biological target: T1, FLI1 (Homo sapiens, UniProt Q01543 1-452); details: protein: recombinant; tags: N-terminal GST; dsDNA, one strand shown
# T1 sequence: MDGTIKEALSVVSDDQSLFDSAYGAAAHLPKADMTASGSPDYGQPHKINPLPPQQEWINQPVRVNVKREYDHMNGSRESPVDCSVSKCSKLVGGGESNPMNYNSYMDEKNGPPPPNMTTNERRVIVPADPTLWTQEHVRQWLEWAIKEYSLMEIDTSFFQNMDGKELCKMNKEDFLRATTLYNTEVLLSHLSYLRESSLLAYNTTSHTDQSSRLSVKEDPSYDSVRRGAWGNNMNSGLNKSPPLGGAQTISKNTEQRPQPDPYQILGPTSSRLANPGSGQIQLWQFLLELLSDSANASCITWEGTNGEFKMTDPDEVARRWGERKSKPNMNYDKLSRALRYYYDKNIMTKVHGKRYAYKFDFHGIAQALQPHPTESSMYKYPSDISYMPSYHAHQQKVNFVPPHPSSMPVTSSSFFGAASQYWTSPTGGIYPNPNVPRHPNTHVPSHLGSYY
# Outline: (§1)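 Pools of DNA-barcoded human transcription factors, expressed in yeast as GST fusions on glutathione beads and combined with a tag-only sample, were incubated with 200 nmole of a 16-mer random double-stranded DNA library. Incubation took 30 min at room temperature in Tris/NaCl/DTT/glycerol buffer and was followed by washing, 0.1% formaldehyde crosslinking, proximity ligation (BsaI/T4 ligase, 1 h, 37 °C), PCR amplification and sequencing on an Illumina NextSeq500. Binding signal is the ratio of a hexamer's read frequency for a factor to its frequency for the tag-only sample.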
# ELK1 = biological target: T2, ELK1 (Homo sapiens, UniProt P19419 1-428); details: protein: recombinant; tags: N-terminal GST; dsDNA, one strand shown
# T2 sequence: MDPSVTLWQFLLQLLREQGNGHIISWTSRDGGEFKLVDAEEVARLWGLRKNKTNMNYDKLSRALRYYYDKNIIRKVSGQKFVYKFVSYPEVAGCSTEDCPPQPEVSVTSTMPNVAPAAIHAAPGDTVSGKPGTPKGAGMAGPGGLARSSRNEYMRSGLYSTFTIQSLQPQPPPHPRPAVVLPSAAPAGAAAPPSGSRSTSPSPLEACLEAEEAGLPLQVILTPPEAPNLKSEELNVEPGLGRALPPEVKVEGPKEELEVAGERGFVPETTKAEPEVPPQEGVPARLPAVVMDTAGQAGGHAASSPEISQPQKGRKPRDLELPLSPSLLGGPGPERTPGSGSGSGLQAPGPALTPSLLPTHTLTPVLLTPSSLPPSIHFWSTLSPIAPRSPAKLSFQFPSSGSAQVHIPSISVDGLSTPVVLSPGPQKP
# Outline: as §1
# GABPA = biological target: T3, GABPA (Homo sapiens, UniProt Q06546 1-454); details: protein: recombinant; tags: N-terminal GST; dsDNA, one strand shown
# T3 sequence: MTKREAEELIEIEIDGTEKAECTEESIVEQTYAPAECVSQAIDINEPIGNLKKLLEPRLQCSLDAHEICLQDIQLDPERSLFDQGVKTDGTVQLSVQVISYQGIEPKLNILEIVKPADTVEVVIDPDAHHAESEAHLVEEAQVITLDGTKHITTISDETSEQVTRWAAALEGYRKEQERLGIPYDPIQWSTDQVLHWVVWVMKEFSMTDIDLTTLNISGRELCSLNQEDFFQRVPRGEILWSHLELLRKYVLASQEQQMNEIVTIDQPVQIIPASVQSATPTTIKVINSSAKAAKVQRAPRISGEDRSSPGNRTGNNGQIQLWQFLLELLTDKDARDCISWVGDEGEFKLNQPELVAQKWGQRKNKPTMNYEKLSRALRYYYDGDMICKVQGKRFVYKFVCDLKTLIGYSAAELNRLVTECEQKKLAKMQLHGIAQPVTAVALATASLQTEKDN
# Outline: as §1
# ERG = biological target: T4, ERG (Homo sapiens, UniProt P11308 1-479); details: protein: recombinant; tags: N-terminal GST; dsDNA, one strand shown
# T4 sequence: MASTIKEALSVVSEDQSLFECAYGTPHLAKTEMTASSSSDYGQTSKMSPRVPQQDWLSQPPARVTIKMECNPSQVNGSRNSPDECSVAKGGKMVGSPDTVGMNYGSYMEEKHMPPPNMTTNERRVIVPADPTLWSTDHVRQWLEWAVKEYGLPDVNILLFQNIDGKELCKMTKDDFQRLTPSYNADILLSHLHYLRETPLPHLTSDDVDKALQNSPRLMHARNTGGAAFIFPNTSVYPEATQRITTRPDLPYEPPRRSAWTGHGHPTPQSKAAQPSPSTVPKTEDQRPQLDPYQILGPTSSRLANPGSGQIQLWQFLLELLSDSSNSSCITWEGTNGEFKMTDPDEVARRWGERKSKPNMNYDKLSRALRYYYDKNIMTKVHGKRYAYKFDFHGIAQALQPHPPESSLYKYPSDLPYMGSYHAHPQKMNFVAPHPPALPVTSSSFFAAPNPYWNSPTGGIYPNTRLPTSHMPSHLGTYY
# Outline: as §1
# ELF1 = ELF1 (Homo sapiens, UniProt P32519 1-619); details: protein: recombinant; tags: N-terminal GST; dsDNA, one strand shown
# Chain of ELF1 (P32519 whole entry): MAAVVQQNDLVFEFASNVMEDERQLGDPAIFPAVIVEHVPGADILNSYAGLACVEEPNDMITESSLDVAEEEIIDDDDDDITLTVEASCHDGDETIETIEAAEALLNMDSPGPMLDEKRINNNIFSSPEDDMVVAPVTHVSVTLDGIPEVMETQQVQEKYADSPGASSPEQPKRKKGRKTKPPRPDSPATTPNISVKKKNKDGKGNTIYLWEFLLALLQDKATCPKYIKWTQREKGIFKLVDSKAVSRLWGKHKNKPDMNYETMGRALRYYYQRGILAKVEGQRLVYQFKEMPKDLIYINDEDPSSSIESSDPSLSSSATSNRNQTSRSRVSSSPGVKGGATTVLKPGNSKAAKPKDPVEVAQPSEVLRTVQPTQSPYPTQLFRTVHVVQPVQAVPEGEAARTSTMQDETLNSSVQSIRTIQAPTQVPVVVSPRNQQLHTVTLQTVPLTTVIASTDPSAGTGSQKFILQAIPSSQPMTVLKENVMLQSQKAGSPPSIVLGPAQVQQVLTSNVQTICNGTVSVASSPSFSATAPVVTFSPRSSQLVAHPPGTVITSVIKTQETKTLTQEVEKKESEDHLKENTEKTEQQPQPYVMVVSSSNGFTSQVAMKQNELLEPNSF
# Outline: as §1
# EHF = biological target: T5, EHF (Homo sapiens, UniProt Q9NZC4 1-300); details: protein: recombinant; tags: N-terminal GST; dsDNA, one strand shown
# T5 sequence: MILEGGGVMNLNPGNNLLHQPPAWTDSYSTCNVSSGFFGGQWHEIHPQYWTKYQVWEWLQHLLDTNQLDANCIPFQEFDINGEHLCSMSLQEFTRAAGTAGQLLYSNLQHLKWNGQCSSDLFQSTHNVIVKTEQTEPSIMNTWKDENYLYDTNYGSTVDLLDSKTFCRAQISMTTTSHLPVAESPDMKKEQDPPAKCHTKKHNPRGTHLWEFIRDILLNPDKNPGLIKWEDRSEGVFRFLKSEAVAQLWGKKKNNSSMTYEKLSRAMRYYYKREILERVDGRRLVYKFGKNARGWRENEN
# Outline: as §1
# SPI1 = SPI1 (Homo sapiens, UniProt P17947 1-270); details: protein: recombinant; tags: N-terminal GST; dsDNA, one strand shown
# Outline: as §1
# SPIB = SPIB (Homo sapiens, UniProt Q01892 1-262); details: protein: recombinant; tags: N-terminal GST; dsDNA, one strand shown
# Chain of SPIB (Q01892 whole entry): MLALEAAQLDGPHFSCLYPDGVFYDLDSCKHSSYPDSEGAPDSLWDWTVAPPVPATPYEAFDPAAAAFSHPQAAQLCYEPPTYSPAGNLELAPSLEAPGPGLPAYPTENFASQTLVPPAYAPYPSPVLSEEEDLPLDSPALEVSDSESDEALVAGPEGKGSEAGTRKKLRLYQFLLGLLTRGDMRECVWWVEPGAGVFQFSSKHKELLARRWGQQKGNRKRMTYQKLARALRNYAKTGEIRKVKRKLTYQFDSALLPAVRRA
# Outline: as §1
# FEV = biological target: T6, FEV (Homo sapiens, UniProt Q99581 1-238); details: protein: recombinant; tags: N-terminal GST; dsDNA, one strand shown
# T6 sequence: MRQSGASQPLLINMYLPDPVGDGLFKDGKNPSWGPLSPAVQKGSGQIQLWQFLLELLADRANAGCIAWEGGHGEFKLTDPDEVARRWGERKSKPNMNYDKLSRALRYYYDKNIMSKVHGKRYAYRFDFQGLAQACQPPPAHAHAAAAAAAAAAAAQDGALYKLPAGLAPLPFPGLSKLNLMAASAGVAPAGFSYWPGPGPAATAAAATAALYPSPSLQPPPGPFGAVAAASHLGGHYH
# Outline: as §1
# ETV5 = ETV5 (Homo sapiens, UniProt P41161 1-510); details: protein: recombinant; tags: N-terminal GST; dsDNA, one strand shown
# Chain of ETV5 (P41161 whole entry): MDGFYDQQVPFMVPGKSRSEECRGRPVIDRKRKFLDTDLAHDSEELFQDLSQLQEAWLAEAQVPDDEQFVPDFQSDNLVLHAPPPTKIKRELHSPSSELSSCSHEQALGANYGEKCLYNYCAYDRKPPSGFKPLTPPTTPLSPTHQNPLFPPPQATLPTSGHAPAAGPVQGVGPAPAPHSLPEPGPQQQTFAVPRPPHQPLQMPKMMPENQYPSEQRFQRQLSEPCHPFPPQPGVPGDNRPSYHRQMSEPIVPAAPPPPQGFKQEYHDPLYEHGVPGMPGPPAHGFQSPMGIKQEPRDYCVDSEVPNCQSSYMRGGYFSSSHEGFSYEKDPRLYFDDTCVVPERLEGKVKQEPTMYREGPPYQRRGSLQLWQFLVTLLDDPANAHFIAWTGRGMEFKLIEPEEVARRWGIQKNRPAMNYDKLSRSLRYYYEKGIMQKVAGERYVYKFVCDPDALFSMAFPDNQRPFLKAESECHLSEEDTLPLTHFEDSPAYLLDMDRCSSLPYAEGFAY
# Outline: as §1
# HSF1 = HSF1 (Homo sapiens, UniProt Q00613 1-529); details: protein: recombinant; tags: N-terminal GST; chain copies: 3; dsDNA, one strand shown
# Chain of HSF1 (Q00613 whole entry): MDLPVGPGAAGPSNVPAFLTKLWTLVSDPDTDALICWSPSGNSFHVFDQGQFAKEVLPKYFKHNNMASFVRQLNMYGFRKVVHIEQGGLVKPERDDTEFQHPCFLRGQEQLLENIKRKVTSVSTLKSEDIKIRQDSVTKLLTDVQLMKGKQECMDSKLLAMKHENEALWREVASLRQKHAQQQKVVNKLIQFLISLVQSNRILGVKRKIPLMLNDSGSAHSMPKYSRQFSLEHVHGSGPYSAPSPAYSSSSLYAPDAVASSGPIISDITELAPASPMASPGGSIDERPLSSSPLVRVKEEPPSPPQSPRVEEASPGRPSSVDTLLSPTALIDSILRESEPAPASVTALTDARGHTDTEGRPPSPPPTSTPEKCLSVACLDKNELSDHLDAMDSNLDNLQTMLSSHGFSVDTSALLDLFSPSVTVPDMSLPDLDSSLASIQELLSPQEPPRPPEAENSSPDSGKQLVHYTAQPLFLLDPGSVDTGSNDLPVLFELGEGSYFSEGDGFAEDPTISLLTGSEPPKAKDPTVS
# Outline: as §1
# SPIC = biological target: T7, SPIC (Homo sapiens, UniProt Q8N5J4 1-248); details: protein: recombinant; tags: N-terminal GST; dsDNA, one strand shown
# T7 sequence: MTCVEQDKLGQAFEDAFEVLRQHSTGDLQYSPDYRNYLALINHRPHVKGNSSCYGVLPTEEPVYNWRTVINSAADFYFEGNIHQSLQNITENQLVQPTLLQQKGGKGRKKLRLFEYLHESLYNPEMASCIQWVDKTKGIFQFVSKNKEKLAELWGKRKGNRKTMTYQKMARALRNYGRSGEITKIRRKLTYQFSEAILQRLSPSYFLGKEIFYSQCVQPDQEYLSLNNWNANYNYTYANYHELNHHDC
# Outline: as §1
# ELF4 = ELF4 (Homo sapiens, UniProt Q99607 1-663); details: protein: recombinant; tags: N-terminal GST; dsDNA, one strand shown
# Chain of ELF4 (Q99607 whole entry): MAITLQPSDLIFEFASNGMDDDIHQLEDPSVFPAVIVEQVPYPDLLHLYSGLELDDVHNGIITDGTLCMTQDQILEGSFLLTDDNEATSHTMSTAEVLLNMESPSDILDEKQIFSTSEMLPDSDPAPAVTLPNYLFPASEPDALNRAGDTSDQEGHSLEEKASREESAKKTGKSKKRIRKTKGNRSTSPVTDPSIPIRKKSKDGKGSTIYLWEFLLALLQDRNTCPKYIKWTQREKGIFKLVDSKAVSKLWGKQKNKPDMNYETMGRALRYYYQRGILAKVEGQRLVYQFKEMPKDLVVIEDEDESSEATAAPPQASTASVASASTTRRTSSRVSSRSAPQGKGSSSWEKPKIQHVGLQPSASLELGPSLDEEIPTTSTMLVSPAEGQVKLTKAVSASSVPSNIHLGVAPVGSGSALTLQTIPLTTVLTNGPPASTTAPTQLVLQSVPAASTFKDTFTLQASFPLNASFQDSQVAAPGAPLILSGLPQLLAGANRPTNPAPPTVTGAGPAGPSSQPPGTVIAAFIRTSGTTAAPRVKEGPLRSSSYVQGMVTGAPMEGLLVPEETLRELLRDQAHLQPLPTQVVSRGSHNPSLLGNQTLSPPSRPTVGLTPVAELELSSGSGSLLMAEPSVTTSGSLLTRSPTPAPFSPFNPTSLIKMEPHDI
# Outline: as §1
# ELK4 = biological target: T8, ELK4 (Homo sapiens, UniProt P28324-2 1-405); details: protein: recombinant; tags: N-terminal GST; dsDNA, one strand shown
# T8 sequence: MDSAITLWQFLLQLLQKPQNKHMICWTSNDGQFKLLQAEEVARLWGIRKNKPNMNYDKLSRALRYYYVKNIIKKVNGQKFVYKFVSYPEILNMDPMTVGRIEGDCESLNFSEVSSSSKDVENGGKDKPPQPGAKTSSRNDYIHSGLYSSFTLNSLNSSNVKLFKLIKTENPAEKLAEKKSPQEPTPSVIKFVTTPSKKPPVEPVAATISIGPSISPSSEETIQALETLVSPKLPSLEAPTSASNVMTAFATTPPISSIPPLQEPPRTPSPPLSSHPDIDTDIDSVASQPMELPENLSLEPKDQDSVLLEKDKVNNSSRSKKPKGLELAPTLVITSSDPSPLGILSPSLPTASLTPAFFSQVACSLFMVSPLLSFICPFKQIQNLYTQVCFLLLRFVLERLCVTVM
# Outline: as §1
# ETV2 = biological target: T9, ETV2 (Homo sapiens, UniProt O00321 1-342); details: protein: recombinant; tags: N-terminal GST; dsDNA, one strand shown
# T9 sequence: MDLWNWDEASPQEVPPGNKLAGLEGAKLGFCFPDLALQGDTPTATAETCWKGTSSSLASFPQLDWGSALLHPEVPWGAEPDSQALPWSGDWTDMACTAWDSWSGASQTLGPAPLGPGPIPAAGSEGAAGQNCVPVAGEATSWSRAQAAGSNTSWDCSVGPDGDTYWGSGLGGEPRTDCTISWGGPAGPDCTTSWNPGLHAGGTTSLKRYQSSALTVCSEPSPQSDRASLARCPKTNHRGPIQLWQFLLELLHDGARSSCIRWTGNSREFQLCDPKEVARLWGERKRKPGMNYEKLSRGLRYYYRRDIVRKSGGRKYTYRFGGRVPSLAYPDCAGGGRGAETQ
# Outline: as §1
# ELF3 = biological target: T10, ELF3 (Homo sapiens, UniProt P78545 1-371); details: protein: recombinant; tags: N-terminal GST; dsDNA, one strand shown
# T10 sequence: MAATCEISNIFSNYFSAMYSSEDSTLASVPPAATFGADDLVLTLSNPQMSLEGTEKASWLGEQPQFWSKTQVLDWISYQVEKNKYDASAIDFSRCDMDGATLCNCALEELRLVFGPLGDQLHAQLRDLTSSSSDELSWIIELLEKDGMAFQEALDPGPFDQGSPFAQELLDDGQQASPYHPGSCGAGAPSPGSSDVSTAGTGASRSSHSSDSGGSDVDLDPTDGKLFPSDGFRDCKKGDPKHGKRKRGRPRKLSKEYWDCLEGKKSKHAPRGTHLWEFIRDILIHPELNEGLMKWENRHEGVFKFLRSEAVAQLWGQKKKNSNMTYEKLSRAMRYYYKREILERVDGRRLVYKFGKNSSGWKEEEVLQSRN
# Outline: as §1
# CRX = CRX (Homo sapiens, UniProt O43186 1-299); details: protein: recombinant; tags: N-terminal GST; dsDNA, one strand shown
# Chain of CRX (O43186 whole entry): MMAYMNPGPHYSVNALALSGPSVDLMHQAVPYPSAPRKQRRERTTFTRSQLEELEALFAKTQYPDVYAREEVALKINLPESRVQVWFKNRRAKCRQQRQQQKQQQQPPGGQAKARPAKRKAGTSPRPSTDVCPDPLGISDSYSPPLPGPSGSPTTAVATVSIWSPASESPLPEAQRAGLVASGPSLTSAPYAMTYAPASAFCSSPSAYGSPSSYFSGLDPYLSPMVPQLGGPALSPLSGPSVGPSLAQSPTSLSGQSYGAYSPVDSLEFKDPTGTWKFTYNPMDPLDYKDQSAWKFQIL
# Outline: as §1
# ETV1 = ETV1 (Homo sapiens, UniProt P50549 1-477); details: protein: recombinant; tags: N-terminal GST; dsDNA, one strand shown
# Chain of ETV1 (P50549 whole entry): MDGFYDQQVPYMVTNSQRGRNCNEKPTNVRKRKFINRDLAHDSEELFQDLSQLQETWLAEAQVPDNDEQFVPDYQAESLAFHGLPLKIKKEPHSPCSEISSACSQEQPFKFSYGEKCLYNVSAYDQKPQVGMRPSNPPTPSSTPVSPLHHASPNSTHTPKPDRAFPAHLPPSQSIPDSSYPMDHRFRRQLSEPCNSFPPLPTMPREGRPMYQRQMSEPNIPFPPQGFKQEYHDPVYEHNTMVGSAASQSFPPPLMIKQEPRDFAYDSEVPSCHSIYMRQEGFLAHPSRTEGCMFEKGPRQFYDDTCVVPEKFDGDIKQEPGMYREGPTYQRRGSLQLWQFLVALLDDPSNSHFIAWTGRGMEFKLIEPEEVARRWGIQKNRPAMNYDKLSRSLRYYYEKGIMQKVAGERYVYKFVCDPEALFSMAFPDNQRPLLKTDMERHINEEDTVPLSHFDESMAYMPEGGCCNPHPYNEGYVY
# Outline: as §1
Sequence,binding signal (FLI1),binding signal (ELK1),binding signal (GABPA),binding signal (ERG),binding signal (ELF1),binding signal (EHF),binding signal (SPI1),binding signal (SPIB),binding signal (FEV),binding signal (ETV5),binding signal (HSF1),binding signal (SPIC),binding signal (ELF4),binding signal (ELK4),binding signal (ETV2),binding signal (ELF3),binding signal (CRX),binding signal (ETV1)
CGAAAG,"1.15 fold enrichment (6-mer frequency, TF over GST control)","1.13 fold enrichment (6-mer frequency, TF over GST control)","1.08 fold enrichment (6-mer frequency, TF over GST control)","1.04 fold enrichment (6-mer frequency, TF over GST control)","1.09 fold enrichment (6-mer frequency, TF over GST control)","1.01 fold enrichment (6-mer frequency, TF over GST control)","1.16 fold enrichment (6-mer frequency, TF over GST control)","1.06 fold enrichment (6-mer frequency, TF over GST control)","1.04 fold enrichment (6-mer frequency, TF over GST control)","1.1 fold enrichment (6-mer frequency, TF over GST control)","1.81 fold enrichment (6-mer frequency, TF over GST control)","1.03 fold enrichment (6-mer frequency, TF over GST control)","1.06 fold enrichment (6-mer frequency, TF over GST control)","1.09 fold enrichment (6-mer frequency, TF over GST control)","1.13 fold enrichment (6-mer frequency, TF over GST control)","1.21 fold enrichment (6-mer frequency, TF over GST control)","1.11 fold enrichment (6-mer frequency, TF over GST control)","1.01 fold enrichment (6-mer frequency, TF over GST control)"
TCTGTG,"1.17 fold enrichment (6-mer frequency, TF over GST control)","1.14 fold enrichment (6-mer frequency, TF over GST control)","1.18 fold enrichment (6-mer frequency, TF over GST control)","1.07 fold enrichment (6-mer frequency, TF over GST control)","1.12 fold enrichment (6-mer frequency, TF over GST control)","1.13 fold enrichment (6-mer frequency, TF over GST control)","1.14 fold enrichment (6-mer frequency, TF over GST control)","1.14 fold enrichment (6-mer frequency, TF over GST control)","1.07 fold enrichment (6-mer frequency, TF over GST control)","1.08 fold enrichment (6-mer frequency, TF over GST control)","1.05 fold enrichment (6-mer frequency, TF over GST control)","1.34 fold enrichment (6-mer frequency, TF over GST control)","1.2 fold enrichment (6-mer frequency, TF over GST control)","1.21 fold enrichment (6-mer frequency, TF over GST control)","1.1 fold enrichment (6-mer frequency, TF over GST control)","1.07 fold enrichment (6-mer frequency, TF over GST control)","1.09 fold enrichment (6-mer frequency, TF over GST control)","1.16 fold enrichment (6-mer frequency, TF over GST control)"
